# This is one part of the list. A number with no mark means an inactive call. No stated cut-off is given here; in the data, active means IC50 below about 10 µM; inactive means the rest.
# Assay: inhibitors of DNA CAG/GTC TO-PRO-1 complex, dose response, counter-screen for rCAG RNA repeat binder project, biochemical, fluorescence, TO-PRO-1 dye (AID 686960)
# Details: DNA CAG/GTC duplex TO-PRO-1 dye displacement fluorescence
smiles,measurement,value
O=C1CC(=O)N(Cc2ccccc2)C(=O)N1CCCCCCN1C(=O)CC(=O)N(Cc2ccccc2)C1=O,IC50,11.5 µM
